Screening results: PubChem, National Center for Advancing Translational Sciences (NCATS)
rTrxR1 inhibitor = rat TrxR1 inhibition; O89049; recombinant rTrxR1, NADPH fluorescence consumption, selenite substrate; Potency, µM (highest dose often 114 µM), actives largely listed as inhibitors; actives 1% (n = 390,000); AID 588453; also: nearly all actives have a fitted effect of over 65% in size
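Rat TrxR1 (90 nM in the dispensed reagent) was pre-reduced with 400 uM NADPH for 5 min at room temperature, then incubated with compound for 15 min. After 400 uM selenite was added, NADPH fluorescence (Ex 340/Em 450 nm) was followed for 8 min.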
Eya2 inh = inhibitors of human Eya2 phosphatase activity; AID 488837; recombinant Eya2, OMFP fluorescence dephosphorylation (OMFP is methylfluorescein phosphate); actives 0.006% (n = 330,000); Potency, µM (titrated, usually from 76.9 µM), most hits filed as inhibitors
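Eya2 (0.2 uM) preincubated 10 min at ambient with compound, then OMFP substrate added at 50 uM; 10 min reaction in 50 mM HEPES pH 7.5, 50 mM NaCl, 5 uM MgCl2, 0.05% BSA, 1 mM DTT. Fluorescence read at Ex 485/Em 525 nm.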
RGS4 inhibitor = blocks human RGS4-accelerated GTP hydrolysis; actives 0.039% (n = 390,000); Potency, µM (top dose mostly 114 µM), usual class: inhibitors; Transcreener GDP fluorescence polarization, RGS4-accelerated GTP hydrolysis; AID 504845; P49798; also: nearly all actives have a fitted effect of over 75% in size
Target sequence (P49798 whole entry, looked up): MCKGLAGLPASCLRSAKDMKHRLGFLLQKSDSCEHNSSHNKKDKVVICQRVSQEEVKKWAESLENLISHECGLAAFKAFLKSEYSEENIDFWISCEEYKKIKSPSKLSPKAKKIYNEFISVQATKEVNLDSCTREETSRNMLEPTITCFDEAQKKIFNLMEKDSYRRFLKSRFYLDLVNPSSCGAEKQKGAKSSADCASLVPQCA
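MLSMR compounds (23 nl, pin-transferred) preincubated 10 min at room temperature with a 500nM (2x) first reagent, then RGS4 at 900nM (2x) plus Transcreener GDP mix added; fluorescence polarization (620/688 nm) read before and after 90 min at 30 °C.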
TrxR1 substrate = substrates of rat thioredoxin reductase 1; actives 0.01% (n = 390,000); purified TrxR1 substrate turnover, NADPH consumption readout; Potency, µM (titrated, usually from 114 µM); also: nearly all actives have a fitted effect of over 50% in size
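Rat TrxR1, dispensed at 90 nM, was prereduced with 400 uM NADPH (final) for 5 min at ~22 deg C, then incubated with compound 15 min before 400 uM selenite. A first-read NADPH fluorescence drop versus no-compound background flagged substrates.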
mIDH1 inhibitor = human IDH1 R132H inhibition; Potency, µM (top dose mostly 76.6 µM), usual class: inhibitors; AID 602179; actives 0.093% (n = 390,000); O75874; IDH1-R132H enzyme, NADPH consumption, diaphorase/resazurin fluorescence; also: nearly all actives have a fitted effect of over 65% in size
Target sequence (O75874 whole entry R132H, stated change not applied): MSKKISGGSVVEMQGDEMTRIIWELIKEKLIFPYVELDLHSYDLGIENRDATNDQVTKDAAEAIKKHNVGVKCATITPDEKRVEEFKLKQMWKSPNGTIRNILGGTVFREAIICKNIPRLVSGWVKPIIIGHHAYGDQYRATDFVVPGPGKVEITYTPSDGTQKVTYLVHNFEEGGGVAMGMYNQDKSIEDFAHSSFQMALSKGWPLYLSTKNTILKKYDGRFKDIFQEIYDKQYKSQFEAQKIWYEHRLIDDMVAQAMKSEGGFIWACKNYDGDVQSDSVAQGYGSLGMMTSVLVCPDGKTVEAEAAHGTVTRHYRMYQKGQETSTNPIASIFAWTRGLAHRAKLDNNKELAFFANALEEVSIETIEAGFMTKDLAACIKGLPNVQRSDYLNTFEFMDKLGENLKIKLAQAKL
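IDH1-R132H (0.5 ug/mL dispensed) in pH 7.5 Tris buffer was preincubated 30 min with compound, then given a substrate mix of 0.016 mM NADPH and 2 mM alpha-KG for 80 min at room temperature; remaining NADPH was read by diaphorase/resazurin fluorescence.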
Resorufin autofl = interferes with resorufin fluorescence in IDH1 counter-screen | 750 tested, under 10 active | AID 623980 | inhibition of signal, % at 51.2 µM | shares compounds with mIDH1 inhibitor | Resorufin detection reagent fluorescence interference, cell-free
WT IDH1 inh = wild-type IDH1 (human) inhibition counterscreen; Potency, µM (top dose mostly 115 µM), hits mostly inhibitors; AID 623995; actives 9% (n = 750); shares compounds with mIDH1 inhibitor; WT IDH1 enzyme, NADPH diaphorase/resazurin fluorescence; also: nearly all actives have a fitted effect of over 55% in size
Target sequence (O75874 whole entry, looked up): as the sequence (O75874 whole entry R132H, stated change not applied) above, with H132R counted along it
IDH1 R132H conf = mutant IDH1 (human) inhibition, confirmed | Potency, µM (series often up to 76.6 µM), most hits filed as inhibitors | shares compounds with mIDH1 inhibitor | actives 83% (n = 750) | IDH1 R132H enzyme, NADPH diaphorase/resazurin fluorescence; also: nearly all actives have a fitted effect of over 50% in size
Each line names hits and unclear results; the compound was inactive in the other large screens (follow-up assays come after a bar, where shown). Only some compounds are listed: those with a hit (about 1.1% of all), similar ones and a draw of the others. Calls follow the shape of the dose curve; as a rule, active = well fitted curve in the direction sought with a large enough effect; inconclusive = small, poorly fitted or top-dose-only effect, or another doubt; inactive = no such curve, though single readings can be large; an effect the other way counts as inactive or inconclusive.

Cc1ccc(C(=O)N2CCN(CCNC(=O)C(=O)NCc3ccc(Cl)cc3)CC2)cc1	none
CCOC(=O)C1=C(O)/C(=C/c2ccc(OCC(=O)O)c(OCC)c2)SC1=Nc1ccc(C)cc1	mIDH1 inhibitor inconclusive
Cc1cc(=O)[nH]c(SCC(=O)Nc2ncc(S(=O)(=O)c3ccc([N+](=O)[O-])cc3)s2)n1	mIDH1 inhibitor inconclusive | Resorufin autofl inactive | WT IDH1 inh inconclusive | IDH1 R132H conf inactive
COc1ccc(N2C(=O)CC(N3CCN(c4ccc(Cl)cc4)CC3)C2=O)cc1 (stereo unspecified)	none
CC(C)=CCc1c2c(c3occ(-c4ccc(O)cc4)c(=O)c3c1O)C=CC(C)(C)O2	Eya2 inh inconclusive
NC(=O)CN1C(=O)/C(=c2\sc3nc(=O)c(Cc4ccccc4)nn3c2=O)c2ccccc21	rTrxR1 inhibitor 18µM, RGS4 inhibitor inconclusive, mIDH1 inhibitor inconclusive | Resorufin autofl inactive | WT IDH1 inh inactive | IDH1 R132H conf inactive
COc1ccccc1CNS(=O)(=O)c1ccc2c(c1)N(C(C)=O)CC(C)S2 (stereo unspecified)	none
Cc1ccc(-c2nn3c(-c4ccccc4C)nnc3c3ccccc23)cc1	mIDH1 inhibitor 39.8µM (no result: Eya2 inh) | Resorufin autofl inactive | WT IDH1 inh inactive | IDH1 R132H conf 22.4µM
COc1ccc(N(C(=O)/C=C/C(=O)Nc2cc(C)on2)C(C(=O)NC2CCCC2)c2ccccc2C)cc1 (stereo unspecified)	mIDH1 inhibitor inconclusive | Resorufin autofl inactive | WT IDH1 inh inactive | IDH1 R132H conf 35.5µM
CC(=O)Nc1cccc(C(=O)OCC(=O)NC2CCCCCCC2)c1	none
CCCCCCCCC#Cc1nc(C)ccc1OC	none
CC1(C)C=Cc2c(c3c(c4c(=O)c(-c5ccc(O)cc5)coc24)OC(C)(C)CC3)O1	mIDH1 inhibitor 40µM | Resorufin autofl inactive | WT IDH1 inh inactive | IDH1 R132H conf 25µM
CCN(CC)c1cc(NCCO)c([N+](=O)[O-])c2nonc12	none
COC(=O)Nc1ccc(S(=O)(=O)N2CCCC(C(=O)N3CCOCC3)C2)cc1 (stereo unspecified)	none
Cc1noc(NS(=O)(=O)c2ccc(NS(=O)(=O)c3ccc(C(C)(C)C)cc3)cc2)c1C	mIDH1 inhibitor 39.8µM (no result: rTrxR1 inhibitor, Eya2 inh, RGS4 inhibitor, TrxR1 substrate) | Resorufin autofl inactive | WT IDH1 inh inactive | IDH1 R132H conf 11.2µM
Cc1ccc(CCNC(=O)C2CCCN(S(=O)(=O)c3cccs3)C2)cc1 (stereo unspecified)	none
COc1cc([C@@H]2c3cc4c(cc3[C@@H](O)[C@H]3COC(=O)[C@H]23)OCO4)cc(OC)c1O[Si](C)(C)C(C)(C)C	mIDH1 inhibitor 28.2µM | Resorufin autofl inactive | WT IDH1 inh inconclusive | IDH1 R132H conf inconclusive
COCCn1nnnc1C(c1cc2cc(C)ccc2[nH]c1=O)N1CCc2ccccc21 (stereo unspecified)	RGS4 inhibitor inconclusive
Fc1ccc(Nc2nc(NCc3ccco3)c3ccccc3n2)cc1	mIDH1 inhibitor inconclusive | Resorufin autofl inactive | WT IDH1 inh inactive | IDH1 R132H conf 28.2µM
CCCCN1C(=O)c2[nH]nc(-c3ccccc3O)c2C1c1cc(Br)c(O)c(OC)c1 (stereo unspecified)	mIDH1 inhibitor 28µM (no result: Eya2 inh) | Resorufin autofl inactive | WT IDH1 inh 40µM | IDH1 R132H conf 8.9µM
O=C1CCCCC1c1cccc2ccccc12 (stereo unspecified)	none
COc1cc2c(O)c3c(c(-c4ccc5c(c4)OCO5)c2cc1OC)C(=O)OC3	mIDH1 inhibitor inconclusive | Resorufin autofl inactive | WT IDH1 inh inconclusive | IDH1 R132H conf 25µM
CC(=O)C1=C(c2cccc([N+](=O)[O-])c2)N(C(C)=O)n2c(C)nnc2S1	rTrxR1 inhibitor inconclusive, mIDH1 inhibitor 20.7µM | Resorufin autofl inactive | WT IDH1 inh inactive | IDH1 R132H conf 3.16µM
COc1c(OC(C)=O)ccc(/C=C/c2ccc3ccccc3n2)c1[N+](=O)[O-]	mIDH1 inhibitor inconclusive | Resorufin autofl inactive | WT IDH1 inh inactive | IDH1 R132H conf 31.6µM
O=C(Nc1ccc(S(=O)(=O)N2CCOCC2)cc1)c1ccc2c(c1)S(=O)(=O)c1ccccc1C2=O	mIDH1 inhibitor inconclusive | Resorufin autofl inactive | WT IDH1 inh inactive | IDH1 R132H conf 3.98µM
Cc1cc(C)c(C#N)c(SCc2[nH]nc3c2C(c2ccc(F)cc2)C(C#N)=C(N)O3)n1 (stereo unspecified)	mIDH1 inhibitor inconclusive | Resorufin autofl inactive | WT IDH1 inh inconclusive | IDH1 R132H conf 32µM
COc1cc2c(c3oc(-c4ccccc4)cc(=O)c13)C=CC(C)(C)O2	mIDH1 inhibitor 40µM | Resorufin autofl inactive | WT IDH1 inh 28µM | IDH1 R132H conf 22µM
O=C(COc1ncnc2ccccc12)Nc1cc(S(=O)(=O)N2CCOCC2)ccc1Cl	none
Cc1cc(C#N)c(C)c(SCc2[nH]nc3c2C(c2ccccc2)C(C#N)=C(N)O3)n1 (stereo unspecified)	rTrxR1 inhibitor inconclusive, RGS4 inhibitor inconclusive, mIDH1 inhibitor inconclusive | Resorufin autofl inactive | WT IDH1 inh inconclusive | IDH1 R132H conf 35µM
COc1cc(SC#N)ccc1N=Cc1c(C)[nH]n(-c2ccc(Cl)cc2)c1=O	mIDH1 inhibitor inconclusive | Resorufin autofl inactive | WT IDH1 inh inactive | IDH1 R132H conf 44.7µM
O=C(CCCC(=O)N(c1ccc2c(c1)OCCO2)C(C(=O)NC1CCCCC1)c1ccc(Cl)cc1)Nc1ccccn1 (stereo unspecified)	mIDH1 inhibitor inconclusive | Resorufin autofl inactive | WT IDH1 inh inactive | IDH1 R132H conf 12.6µM
CCCOc1ccccc1C(=O)N1CCNC(=O)C1CC(=O)OC(C)C (stereo unspecified)	none
